Inconclusive results are not listed. Calls of active or inactive are those of the source. The call rests on the fitted dose curve; in most records, active means well fitted cell-killing curve with a large enough effect; inconclusive means small, poorly fitted or top-dose-only effect; inactive means no such curve, though single readings can be large or run the other way.
Potency means the concentration at half of the fitted maximal effect.

A short description of the test: qHTS of pediatric cancer cell lines to identify multiple opportunities for drug repurposing: Primary screen for SJ-GBM2 cells (AID 1347091). Particulars: SJ-GBM2 viability, CellTiter-Glo luminescence, 48 h; series mostly up to 46 µM. An excerpt:
Drug repurposing or repositioning has been offered as a strategy for drug development in oncology programs. This approach has special potential for childhood cancers and other rare or orphan diseases, where the expected return on new drug development has been a disincentive to pharmaceuticals.
In this project we exploit the poly-pharmacology of drugs to discover new indications via phenotypic screening of a panel of 19 well-characterized cell lines derived from solid tumors seen in children and adolescents. The goal is to identify approved drugs with previously unrecognized anticancer properties that has the potential to reveal new mechanisms and biological processes involved in carcinogenesis or drug resistance. We employed a titration-based paradigm (quantitative high-throughput screening or qHTS), where all compounds were tested at multiple concentrations for their effect on cell viability. Concentration-response curves (CRCs) were derived directly from the primary screen, and both potency and efficacy values were used to identify compounds with robust bioactivity profiles. We screened the NIH Chemical Genomics Center (NCGC) Pharmaceutical Collection (NPC) and Mechanism Interrogation Plate (MIPE) small molecule collections of approved and investigational compounds against these cell lines; and measured metabolically active cells after 48 hours of compound treatment as a proxy for cell viability.
Assay Submitter: Nathalia J. Martinez, National Center for Advancing Translational Sciences, National Institutes of Health, Rockville, MD, USA; email: natalia.martinez@nih.gov
[1] Shen, M et al. Quantitative high-throughput phenotypic screening of pediatric cancer cell lines identifies multiple opportunities for drug repurposing. Oncotarget 2017 Dec 19;9(4):4758-4772. PMID 29435139.
The cells were obtained from University of North Carolina (UNC), Pediatric Preclinical Testing Program (PPT), and Coriell Institute (CI).
qHTS cell viability assay:
Cells were assayed in growth media at a density of 500-1,000 cells/well. Five microliters of cells were dispensed into 1,536-well, white, solid-bottom, TC-treated plates (Greiner Bio One) using a multidrop dispenser and incubated at 37 degrees C, 5% CO2, under a humidified atmosphere for 5 hours. Twenty-three nanoliters of compounds and controls (neutral control DMSO or positive control bortezomib at final concentration of 2.3 µM) were subsequently transferred by Kalypsys pintool. For primary screens, the MIPE collection was tested at 11-point dilutions (final concentrations range from 0.78 nM to 46 µM) and the NPC collection at 8-point dilutions (final concentrations range from 0.59 nM to 46 µM). Compounds tested in follow-up screens were assayed at 11-point dilutions. Cells were incubated for 48 hours, followed by addition of 3 uL of CellTiter-Glo (Promega). After a 15 min incubation at room temperature, samples were analyzed for luminescence intensity using a ViewLux High-throughput CCD imager equipped with clear filters.
In general terms: In qHTS, concentration-response curves come from the screen itself.
For `Cc1cc(Nc2ncnc3ccc(-c4ccc(CNCCS(C)(=O)=O)o4)cc23)ccc1Oc1ccn2ncnc2c1`, the Potency was 5.26 µM (active). The value for `CC(C)c1ccccc1Cc1cc(C(=O)Nc2ccc(S(=O)(=O)c3ccccc3C(C)(C)C)cc2)c(O)c(O)c1O` was 2.96 µM (active). To `COc1ccc2c(c1)CC[C@@H](CN(C)CC(=O)O)[C@H]2c1ccccc1` belongs 1.18 µM (active). The value for `CS(=O)(=O)N1CCN(Cc2cc3nc(-c4cccc5[nH]ncc45)nc(N4CCOCC4)c3s2)CC1` was 0.372 µM (active). Take `OCCCNc1cc(-c2ccnc(Nc3cccc(Cl)c3)n2)ccn1`: the Potency was 0.0833 µM (active).

For `O=C(CCCCCCC(=O)Nc1ccc([C@H]2O[C@@H](CSc3nc(-c4ccccc4)c(-c4ccccc4)o3)C[C@@H](c3ccc(CO)cc3)O2)cc1)NO`, the Potency is 14.8 µM (active). The value for `CCS(=O)(=O)c1cccc(-c2cc(C(=O)NC3CCN(C)CC3)c(C)c3[nH]c4ncc(C)cc4c23)c1` was 0.526 µM (active); that for `C[C@]12CC[C@H](O)CC1=CCC1C2CC[C@]2(C)C(n3cnc4ccccc43)=CCC12` (stereo not given in full) was 23.5 µM (active); that for `Cc1ccc(S(=O)(=O)Nc2cc(Cl)ccc2C(=O)Nc2nc(-c3ccccc3)cs2)cc1` was 7.43 µM (active). As for `CN1CCN(Cc2ccc(NC(=O)Nc3ccc(Oc4cc(NC(=O)C5CC5)ncn4)cc3)cc2C(F)(F)F)CC1`, the Potency is 0.372 µM (active). The value for `CC(C)CC(=O)Nc1n[nH]c2c1CN(C(=O)C1CCN(C)CC1)C2(C)C` was 1.48 µM (active); that for `CC(C)(C)c1cc(NC(=O)Nc2ccc(-c3cn4c(n3)sc3cc(OCCN5CCOCC5)ccc34)cc2)no1` was 14.8 µM (active); that for `COc1cc(C)c(Sc2cnc(NC(=O)c3ccc(CNC(C)C(C)C)cc3)s2)cc1C(=O)N1CCN(C(C)=O)CC1` (stereo not given) was 18.7 µM (active). The value for `Nc1nc(-c2nn(Cc3ccccc3F)c3ncccc23)nc(N)c1N1CCOCC1` was “inactive”.

On to `Nc1cccc(-c2cc3c(Oc4cccc(O)c4)ncnc3[nH]2)c1`, for which the Potency was 20.9 µM (active). To `COc1ccc(CC2SC(=O)NC2=O)cc1C(=O)NCc1ccc(C(F)(F)F)cc1` (stereo not given) belongs “inactive”; to `CC(C)(O)c1cc2nc(-c3cnc(N)nc3)nc(N3CCOCC3)c2s1`, 0.235 µM (active); to `Cc1c(CN2CCN(S(C)(=O)=O)CC2)sc2c(N3CCOCC3)nc(-c3cnc(N)nc3)nc12`, 0.0469 µM (active). To `O=C(C=Cc1cccnc1)NCCCCC1CCN(C(=O)c2ccccc2)CC1` belongs 0.0166 µM (active); to `C1Cc2[nH]nc(-c3nn[nH]n3)c2C1`, “inactive”.

`COC(=O)Nc1nc2ccc(C(=O)c3ccc(F)cc3)cc2[nH]1`: the Potency was 0.526 µM (active). Consider `CC(C)c1nn(-c2c(Cl)cccc2Cl)c2nc(Cc3ccc(OCCO)cc3)[nH]c(=O)c12`, for which the Potency was 0.0418 µM (active).

As to `CCC1=C[C@@H]2CN(C1)Cc1c([nH]c3ccccc13)[C@@](C(=O)OC)(c1cc3c(cc1OC)N(C)[C@@H]1[C@@](O)(C(=O)OC)[C@H](OC(C)=O)[C@]4(CC)C=CCN5CC[C@]31[C@@H]54)C2`, the Potency is 0.0332 µM (active).

Consider `CC[C@H](CO)Nc1nc(NCc2ccccc2)c2ncn(C(C)C)c2n1`, for which the Potency was 16.6 µM (active). The value for `C[C@@H](Oc1cc(-n2cnc3ccc(CN4CCN(C)CC4)cc32)sc1C(N)=O)c1ccccc1C(F)(F)F` was 0.0296 µM (active). To `COc1cc2c(NC3CCN(C(C)C)CC3)nc(C3CCCCC3)nc2cc1OCCCN1CCCC1` belongs 23.5 µM (active); to `COc1cc(C(=O)N2CCC(N3CCN(C)CC3)CC2)ccc1Nc1ncc2c(n1)N(C)c1ccccc1C(=O)N2C`, 18.7 µM (active). To `CCN(CC)CCNC(=O)c1ccc2nc(-c3ccccc3)c(-c3ccc(CN4CCC(n5c(=O)[nH]c6ccccc65)CC4)cc3)nc2c1` belongs 16.6 µM (active); to `COc1cc2c(Oc3ccc(-c4cnc(Nc5ccc(F)cc5)n(C)c4=O)cc3F)ccnc2cc1OCCCN1CCOCC1`, 0.526 µM (active). For the molecule `Clc1cccc(-c2nnnn2Cc2cccnc2)c1Cl`, the Potency result is “inactive”. To `COc1ccc(-n2nc(C(N)=O)c3c2C(=O)N(c2ccc(N4CCCCC4=O)cc2)CC3)cc1` belongs “inactive”; to `COc1ccc(C(=O)CC2(O)C(=O)Nc3c(Cl)ccc(Cl)c32)cc1` (stereo not given), 1.18 µM (active). The value for `Cc1ccc(C(=O)Nc2cccc(C(F)(F)F)c2)cc1-c1ccc2nc(NCCN3CCOCC3)ncc2c1` was 6.62 µM (active); that for `COc1c(N2C[C@@H]3CCCN[C@H]3C2)c(F)cc2c(=O)c(C(=O)O)cn(C3CC3)c12` was “inactive”; that for `Cc1cn(-c2cc(NC(=O)c3ccc(C)c(Nc4nccc(-c5cccnc5)n4)c3)cc(C(F)(F)F)c2)cn1` was 18.7 µM (active). To `CC[C@@]1(O)C(=O)OCc2c1cc1n(c2=O)Cc2cc3cc(O)ccc3nc2-1` belongs 0.0235 µM (active); to `CC(C)C[C@H](NC(=O)CNC(=O)c1cc(Cl)ccc1Cl)B(O)O`, 0.187 µM (active). For the molecule `Cc1coc2c1C(=O)C(=O)c1c-2ccc2c1CCCC2(C)C`, the Potency is 5.9 µM (active). The value for `COc1ccc(-c2cc3c(C)nc(N)nc3n(C3CCC(OCCO)CC3)c2=O)cn1` (stereo not given) was 0.0235 µM (active); that for `CC(C)c1noc(N2CCC(COc3ccc(-c4ccc(S(C)(=O)=O)cc4)nc3)CC2)n1` was “inactive”.

The record behind these values is PubChem BioAssay (NCATS).
